Data: PubChem BioAssay (NCATS)
Records with an inconclusive call do not appear. Active and inactive are the calls of the source. Calls follow the shape of the dose curve; as a rule, active = well fitted curve in the direction sought with a large enough effect; inconclusive = small, poorly fitted or top-dose-only effect, or another doubt; inactive = no such curve, though single readings can be large; an effect the other way counts as inactive or inconclusive.

Assays:
[1] = Quantitative High-Throughput drug screen in 47 multiple myeloma cell lines against the NCATS MIPE library collection: AMO1_DSMZ cell viability assay (AID 1918927; also: nearly all actives have a fitted effect of over 30% in size)
Outline: (§1)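 CellTiter-Glo ATP luminescence gave viability after 48 h compound treatment at 37C of 500 multiple myeloma cells per well. Normalisation used DMSO-only wells as 100% and media-only wells as 0% viability; primary qHTS of approved and investigational drugs.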

[2] = Quantitative High-Throughput drug screen in 47 multiple myeloma cell lines against the NCATS MIPE library collection: JIM3_ECACC cell viability assay (AID 1918963; also: nearly all actives have a fitted effect of over 35% in size; also: potency is read from the fitted curve at half-maximal effect)
Outline: (§2)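 Approved and investigational drugs from MIPE 4.0 were added by pin tool to 500 cells per well. After 48 hours at 37C, ATP-based CellTiter-Glo luminescence indicated remaining viability.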

[3] = Quantitative High-Throughput drug screen in 47 multiple myeloma cell lines against the NCATS MIPE library collection: KMS27_JCRB cell viability assay (AID 1918970); also: nearly all actives have a fitted effect of over 30% in size; also: potency is read from the fitted curve at half-maximal effect
Outline: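 Each line is seeded at 500 cells per well and treated with library compounds for 48 hours under 37 °C, 5% CO2. CellTiter-Glo is then added for 5 min at room temperature before median relative luminescence is recorded.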

[4] = Quantitative High-Throughput drug screen in 47 multiple myeloma cell lines against the NCATS MIPE library collection: KMS12BM_JCRB cell viability assay (AID 1918971); also: nearly all actives have a fitted effect of over 35% in size; also: potency is read from the fitted curve at half-maximal effect
Outline: as §2

[5] = Quantitative High-Throughput drug screen in 47 multiple myeloma cell lines against the NCATS MIPE library collection: KMS12PE_JCRB cell viability assay (AID 1918972); also: nearly all actives have a fitted effect of over 30% in size; also: potency is read from the fitted curve at half-maximal effect
Outline: (§3)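 Inhibition of cell viability is measured here. Each line was plated at 500 cells per well, treated with MIPE 4.0 drugs, kept 48 hours at 37C, then assayed for ATP content by CellTiter-Glo luminescence.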

[6] = Quantitative High-Throughput drug screen in 47 multiple myeloma cell lines against the NCATS MIPE library collection: ARP1_JJKsccF8 cell viability assay (AID 1918928; also: nearly all actives have a fitted effect of over 40% in size; also: potency is read from the fitted curve at half-maximal effect)
Outline: (§4)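 Each line was plated at 500 cells/well and treated 48 h with library drugs. Viability came from CellTiter-Glo luminescence relative to DMSO and cell-free medium controls.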

[7] = Quantitative High-Throughput drug screen in 47 multiple myeloma cell lines against the NCATS MIPE library collection: KMS20_JCRB cell viability assay (AID 1918973); also: nearly all actives have a fitted effect of over 45% in size; also: potency is read from the fitted curve at half-maximal effect
Outline: as §1

[8] = Quantitative High-Throughput drug screen in 47 multiple myeloma cell lines against the NCATS MIPE library collection: MMM1_PLB cell viability assay (AID 1918976); also: nearly all actives have a fitted effect of over 35% in size; also: potency is read from the fitted curve at half-maximal effect
Outline: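 ATP-based luminescence (CellTiter-Glo, 5 min RT incubation) quantified surviving cells following two days' treatment with MIPE 4.0 agents at 37 °C, 5% CO2.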

[9] = Quantitative High-Throughput drug screen in 47 multiple myeloma cell lines against the NCATS MIPE library collection: Karpas620_DSMZ cell viability assay (AID 1918959); also: nearly all actives have a fitted effect of over 30% in size; also: potency is read from the fitted curve at half-maximal effect
Outline: as §2

[10] = Quantitative High-Throughput drug screen in 47 multiple myeloma cell lines against the NCATS MIPE library collection: JIM1_ECACC cell viability assay (AID 1918964; also: potency is read from the fitted curve at half-maximal effect)
Outline: as §1

[11] = Quantitative High-Throughput drug screen in 47 multiple myeloma cell lines against the NCATS MIPE library collection: INA6_PLB cell viability assay (AID 1918965; also: nearly all actives have a fitted effect of over 55% in size; also: potency is read from the fitted curve at half-maximal effect)
Outline: as §3

[12] = Quantitative High-Throughput drug screen in 47 multiple myeloma cell lines against the NCATS MIPE library collection: H1112_PLB cell viability assay (AID 1918967; also: nearly all actives have a fitted effect of over 30% in size; also: potency is read from the fitted curve at half-maximal effect)
Outline: as §1

[13] = Quantitative High-Throughput drug screen in 47 multiple myeloma cell lines against the NCATS MIPE library collection: Karpas25_ECACC cell viability assay (AID 1918968; also: nearly all actives have a fitted effect of over 35% in size; also: potency is read from the fitted curve at half-maximal effect)
Outline: as §1

[14] = Quantitative High-Throughput drug screen in 47 multiple myeloma cell lines against the NCATS MIPE library collection: Karpas417_ECACC cell viability assay (AID 1918961); details: Karpas417 myeloma viability, CellTiter-Glo ATP luminescence, 48 h; viability (% of DMSO): at 45.8 µM (top of the series); also: potency is read from the fitted curve at half-maximal effect
Outline: as §3

[15] = Quantitative High-Throughput drug screen in 47 multiple myeloma cell lines against the NCATS MIPE library collection: JJN3_DSMZ cell viability assay (AID 1918966; also: nearly all actives have a fitted effect of over 50% in size; also: potency is read from the fitted curve at half-maximal effect)
Outline: as §1

[16] = Quantitative High-Throughput drug screen in 47 multiple myeloma cell lines against the NCATS MIPE library collection: KMS21BM_JCRB cell viability assay (AID 1918974); details: ATP luminescence, 48 h; viability: at 45.8 µM (top of the series) unless noted; also: potency is read from the fitted curve at half-maximal effect
Outline: as §1

[17] = Quantitative High-Throughput drug screen in 47 multiple myeloma cell lines against the NCATS MIPE library collection: KMM1_JCRB cell viability assay (AID 1918960); also: nearly all actives have a fitted effect of over 30% in size
Outline: as §4

[18] = Quantitative High-Throughput drug screen in 47 multiple myeloma cell lines against the NCATS MIPE library collection: KMS26_JCRB cell viability assay (AID 1918975); also: nearly all actives have a fitted effect of over 45% in size; also: potency is read from the fitted curve at half-maximal effect
Outline: as §2

[19] = Quantitative High-Throughput drug screen in 47 multiple myeloma cell lines against the NCATS MIPE library collection: ARD_JJKsccE7 cell viability assay (AID 1918929; also: potency is read from the fitted curve at half-maximal effect)
Outline: as §1

[20] = Quantitative High-Throughput drug screen in 47 multiple myeloma cell lines against the NCATS MIPE library collection: KHM11_PLB cell viability assay (AID 1918962); also: nearly all actives have a fitted effect of over 35% in size; also: potency is read from the fitted curve at half-maximal effect
Outline: as §2

Measured: Potency

OC[C@H]1O[C@@H](Oc2cc(O)cc(C=Cc3ccc(O)cc3)c2)[C@H](O)[C@@H](O)[C@H]1O
inactive: [1] | [2] | [3] | [4] | [5]

CC=CC[C@@H](C)C(=O)[C@H]1C(=O)N[C@@H](C(C)C)C(=O)N(C)CC(=O)N(C)[C@@H](CC(C)C)C(=O)N[C@@H](C(C)C)C(=O)N(C)[C@@H](CC(C)C)C(=O)N[C@@H](C)C(=O)N[C@H](C)C(=O)N(C)[C@@H](CC(C)C)C(=O)N(C)[C@@H](CC(C)C)C(=O)N(C)[C@@H](C(C)C)C(=O)N1C
inactive: [5]
active: [6] 18.7 µM | [2] 23.5 µM | [3] 4.69 µM | [4] 23.5 µM | [7] 1.32 µM | [8] 5.26 µM

CS(=O)(=O)N(Cc1ccco1)CC(O)Cn1c2ccccc2c2ccccc21 (stereo not drawn)
active: [2] 14.8 µM | [11] 18.7 µM | [13] 6.62 µM | [4] 20.9 µM | [8] 20.9 µM
inactive: [6] | [9] | [10] | [12] | [3] | [5]

O=C(O)C=Cc1ccc(O)c(O)c1
active: [6] 26.4 µM | [9] 20.9 µM | [14] 14.8 µM | [15] 10.5 µM | [3] 16.6 µM | [4] 20.9 µM | [16] 13.2 µM | [8] 7.43 µM
inactive: [2] | [12]

O=C(Nc1ccccc1-c1cn2c(CN3CCNCC3)csc2n1)c1cnc2ccccc2n1
active: [6] 23.5 µM | [2] 33.2 µM | [10] 2.96 µM | [11] 9.35 µM | [15] 9.35 µM | [12] 9.35 µM | [13] 5.9 µM | [4] 10.5 µM | [7] 2.96 µM | [18] 9.35 µM
inactive: [17] | [3] | [5]

O=C(O)[C@H]1O[C@H](Oc2cc3oc(-c4ccccc4)cc(=O)c3c(O)c2O)[C@H](O)[C@@H](O)[C@H]1O
active: [20] 20.9 µM | [15] 13.2 µM | [4] 16.6 µM
inactive: [19] | [11] | [12] | [13] | [5]

CCc1ccc(C=C2SC(=S)NC2=O)cc1
inactive: [6] | [20] | [10] | [12]
active: [11] 2.35 µM

COC1CCC(N(C(=O)C2CCC(C)CC2)c2cc(C3=CCCCC3)sc2C(=O)O)CC1 (stereo not drawn)
active: [11] 23.5 µM
inactive: [19] | [9] | [17] | [10] | [3] | [5] | [7] | [16] | [18]

C[C@@H]1CCN(C(=O)CC#N)C[C@H]1N(C)c1ncnc2[nH]ccc12
inactive: [6] | [9] | [14] | [2] | [12] | [13] | [5] | [8]

COc1ccc2c(Oc3ccc(NC(=O)c4c(C)n(CC(C)(C)O)n(-c5ccccc5)c4=O)cc3F)ccnc2c1
active: [19] 20.9 µM | [9] 23.5 µM | [15] 8.33 µM | [12] 20.9 µM | [3] 20.9 µM | [4] 33.2 µM | [5] 26.4 µM
inactive: [14] | [18]

NC(=O)c1cnc(-c2ccc(C3(N)CCC3)cc2)c(-c2ccccc2)c1
active: [6] 8.33 µM | [11] 10.5 µM | [12] 4.18 µM | [13] 13.2 µM | [4] 8.33 µM

N[C@@]1(C(=O)O)CS(=O)(=O)[C@H]2[C@H](C(=O)O)[C@H]21
inactive: [6] | [9]
active: [11] 14.8 µM

CCC(CC)[C@H](NC(C)=O)[C@@H]1[C@H](O)[C@@H](C(=O)O)C[C@@H]1N=C(N)N
inactive: [6] | [19] | [20] | [2] | [11] | [15] | [12] | [3]

CC(C(=O)O)c1ccc(-c2ccccc2)c(F)c1 (stereo not drawn)
inactive: [19] | [9] | [17] | [10] | [15] | [5]
active: [11] 18.7 µM | [12] 18.7 µM | [13] 20.9 µM | [7] 4.69 µM | [8] 1.87 µM

Cc1ccc(C(=O)Nc2cccc(C(F)(F)F)c2)cc1Nc1nc(-c2cccnc2)nc2c1cnn2C
inactive: [9] | [17] | [10] | [3] | [5] | [16]
active: [6] 10.5 µM | [20] 13.2 µM | [2] 10.5 µM | [11] 11.8 µM | [15] 18.7 µM | [12] 14.8 µM | [13] 13.2 µM | [4] 13.2 µM | [7] 8.33 µM
